Records with an inconclusive call do not appear. A call without a number means that no potency is given here. The source made the active and inactive calls. The call rests on the fitted dose curve; in most records, active means well fitted inhibition curve with a large enough effect; inconclusive means small, poorly fitted or top-dose-only effect; inactive means flat fitted curve, though single readings scatter.
Potency means the concentration at half of the fitted maximal effect.

In this assay the test system is Zika virus NS2B-NS3 protease. Nature of the assay: Primary screen GU AMC qHTS for Zika virus inhibitors (AID 1347154). Further: nearly all actives have a fitted effect of over 70% in size. To be noted: Zika NS2B-NS3 unlinked protease, AMC fluorogenic substrate; series mostly up to 54.1 µM. The method, boiled down:
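Unlinked Zika NS2B hydrophilic domain/NS3 protease domain noncovalent complex (25 nM final) in 10 mM Tris-HCl pH 8.0, 0.01% Tween 20, with AMC peptide substrate. Fluorescence (ex 340, em 450 nm) change over 15 min, room temperature; percent inhibition fitted to 4-parameter Hill equation.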
Regarding `CC(C)(C)c1ccc(O)cc1`, the Potency entry is “inactive”.
Under `COP(=S)(OC)Oc1ccc(SC)c(C)c1` stands “inactive”.
For `C#C[C@]1(O)CC[C@H]2[C@@H]3CCC4=CC(=O)CC[C@]4(C)[C@H]3CC[C@@]21C`, the Potency result is “inactive”.
For `COP(=S)(OC)Oc1cc(Cl)c(Cl)cc1Cl`, the Potency entry is “inactive”.
The same measure for `CCOC(=O)CC(SP(=S)(OC)OC)C(=O)OCC` (configuration not stated): “inactive”; for `CC(C)=CC1C(C(=O)OCN2C(=O)C3=C(CCCC3)C2=O)C1(C)C` (configuration not stated): “inactive”; for `CC[N+]1(CC)CCC(OC(=O)C(O)(c2ccccc2)c2ccccc2)C1` (configuration not stated): “inactive”.
The same measure for `NC(=O)CS(=O)C(c1ccccc1)c1ccccc1` (configuration not stated): “inactive”; for `COC1CC(=C(c2cccs2)c2cccs2)C[N+](C)(C)C1` (configuration not stated): “inactive”.
Under `CCC1(c2ccccc2)C(=O)N(COC)C(=O)N(COC)C1=O` stands “inactive”; under `CC(Cc1ccccc1)N(C)Cc1ccco1` (configuration not stated), “inactive”; under `C#CC(O)(C=CCl)CC` (configuration not stated), “inactive”.
Consider `CN1C(=O)COc2c(C(=O)NC3CN4CCC3CC4)cc(Cl)cc21` (configuration not stated), for which the Potency entry was “inactive”.
Under `CCC(CC)(CNC(=O)CCCO)c1cccc(OC)c1` stands “inactive”.
The same measure for `O=C1OC(CCN2CCCCC2)OC1(c1ccccc1)c1ccccc1` (configuration not stated): “inactive”; for `O=C(O)c1ccc(=O)[nH]c1`: “inactive”; for `CCCCCCCCCC(=O)O[C@H]1CC[C@H]2[C@@H]3CCC4=CC(=O)CC[C@@H]4[C@H]3CC[C@]12C`: “inactive”.
Under `O=[N+]([O-])O[C@H]1CO[C@H]2[C@@H]1OC[C@H]2O[N+](=O)[O-]` stands “inactive”.
For `Nc1nc(N)nc(NC2CC2)n1`, the Potency result is “inactive”.
Consider `CCC1(CC)C(=O)C=CNC1=O`, for which the Potency result is “inactive”.
On to `C[C@H](N)C(=O)c1ccccc1`, for which the Potency entry was “inactive”.
For `COc1cccc(C(=O)CCN[C@@H](C)[C@H](O)c2ccccc2)c1`, the Potency result was “inactive”.
The same measure for `COP(=S)(OC)Oc1ccc(S(=O)(=O)N(C)C)cc1`: “inactive”; for `O=C1c2ccccc2C(=O)C1C(=O)C(c1ccccc1)c1ccccc1`: “inactive”.
Under `C[C@]12CCC(=O)C=C1CC[C@@H]1[C@H]3CC[C@](C)(O)[C@@]3(C)CC[C@@H]12` stands “inactive”.
Consider `CC(C)NC(C)C`, for which the Potency entry was “inactive”.
Take `CCN(CC)C(=O)[C@@H]1C=C2c3cccc4[nH]cc(c34)C[C@H]2N(C)C1`: the Potency is 35.5 µM (active).
The same measure for `COC(=O)C(Cl)C(=O)OC`: “inactive”; for `O=C(N/N=C/c1ccc([N+](=O)[O-])o1)c1cc([N+](=O)[O-])cc([N+](=O)[O-])c1O`: “inactive”; for `COc1c2c(cc3c1OCO3)CCN(C)C2`: “inactive”.
Regarding `CCN[C@@H](C)Cc1cccc(C(F)(F)F)c1`, the Potency entry was “inactive”.
Under `COc1cc(CCN)cc(OC)c1OC` stands “inactive”; under `c1ccc2c(c1)sc1ccccc12`, “inactive”.
The same measure for `Nc1ccc([As](=O)(O)O)cc1`: “inactive”.
Under `CC(C)c1c(CN(C)C(C)Cc2ccccc2)n(C)n(-c2ccccc2)c1=O` (configuration not stated) stands “inactive”.
`CCCCCCC(=O)CCCCCC/C=C/C[C@@H](O)[C@H](O)[C@@](N)(CO)C(=O)O`: the Potency entry is “inactive”.
The same measure for `COC(=O)[C@@H](N)CCCN/C(N)=N/[N+](=O)[O-]`: “inactive”.
